Data as given in PubChem BioAssay AID1628 (Sanford-Burnham Center for Chemical Genomics, 2009).
Out of some 190,000 compounds screened, about 930 (0.49%) were called active.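 The calls were made as follows: active = z-score of insulin promoter reporter brightness in nuclei below -3 at 5 µM, with at least 500 cells counted; inconclusive = wells with under 500 cells, flagged as toxic or sparse; inactive = the rest.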 The list shows a part of the results. Potency and affinity values are given separately.

Assay: decrease of insulin promoter-GFP reporter – imaging, high-content screening, mouse beta cells (AID 1628)
Conditions: MIN6 insulin promoter GFP reporter, at 5 µM, active compounds read low

z-score, active:
O=C(Nc1ccccc1)c1ccccc1NS(=O)(=O)c1ccc(Cl)s1 -3.51
CCCn1c(=N)n(CCOc2ccc(OC)cc2)c2ccccc21 -4.79
CSC(=Nc1cccc(C)c1)NC#N -5.35
O=C(/C=C/c1cccs1)N1CCOCC1 -5.7
CC1CCc2c(C(=O)N3CCN(S(=O)(=O)c4cccs4)CC3)csc2C1 (configuration not stated) -3.81
CN(C)c1ncc(S(=O)(=O)c2ccc(Cl)cc2)c(-c2ccccc2)n1 -3.06
Nc1ccc(C(=O)N/N=C/c2sc(N3CCOCC3)nc2-c2ccccc2)cc1 -4.08
C#CC(C)(C)NC(=O)CSc1nc2c(c(=O)n(C)c(=O)n2C)n1CCCC -7.25
Cc1nc2[nH]c(=O)c3c(n2n1)NC1=C(C(=O)CC(C)(C)C1)C3c1ccccc1 (configuration not stated) -4.42
CCC(C)NS(=O)(=O)c1ccc(NC(=O)Cc2ccc(OC)cc2)cc1 (configuration not stated) -3.19
COc1ccc(C2=CC(c3ccc(OC)c(OC)c3)n3nnnc3N2)c(OC)c1 (configuration not stated) -3.02
CC(OC(=O)c1ccc2ncsc2c1)C(=O)Nc1ncc(Cl)cc1Cl (configuration not stated) -5.12
Cc1ccc(S(=O)(=O)NC(N)=NCCc2ccc(Cl)cc2)cc1 -4.29
COc1ccc(Nc2ncnc3c2cnn3Cc2ccccc2)cc1OC -4.71
Clc1ccc(C[n+]2cc(-c3ccccc3)n3c2CCCCC3)c(Cl)c1 -5.27
O=S(=O)(c1cccs1)N1CCCc2ccccc21 -3.97
CCn1c(C2CC(=O)N(Cc3ccccc3)C2)nc2ccccc21 (configuration not stated) -5.96
Cn1nc(CC(=O)Nc2cccc3ncccc23)c2ccccc2c1=O -4.57
CC1(C)Cc2c(C#N)c(SCC(=O)c3ccccc3)nc(N3CCOCC3)c2CO1 -3.99
Cc1ccc(OCCn2nc3ccccc3n2)c(C)c1 -6.61
CCOC(=O)C1=C(c2ccccc2)NC(N)=NC1c1ccc(OCc2ccc(Cl)cc2)c(OC)c1 (configuration not stated) -3.43
Cc1[nH]ccc(=O)c1OCc1c(Cl)cccc1Cl -6.12
Cc1cc(C)nc(SCc2ccc(C(=O)N/N=C/c3cccc(O)c3O)cc2)n1 -3.45
CCN(c1ccccc1)S(=O)(=O)c1ccc(C(=O)Nc2nnc(C3CC3)o2)cc1 -3.06
Cc1ccc(C(C)C)c(OCc2nn(CC(=O)c3ccc(Cl)cc3)c3[n+]2CCCCC3)c1 -4.3
COC(=O)c1sc2nc(-c3ccccc3)nc(N3CCN(C)CC3)c2c1C -4.28
COc1ccc2c(c1)C(C)=CC(C)(C)N2C(=O)CNCc1ccc2c(c1)OCO2 -4.43
O=C(C1CC1)N1CCC(c2nc(-c3ccc(S(=O)(=O)NCC4CCCO4)cc3)no2)CC1 (configuration not stated) -7.53
CCc1cc2c(=O)n(Cc3ccco3)c(SCC(=O)N3CCCc4ccccc43)nc2s1 -3.14
CCOc1ccc(NC(=O)N2CCCC2C(=O)NCC2CCCO2)cc1 (configuration not stated) -3.14
CCOC(=O)c1ccc2c(c1)nc(C1CCN(S(=O)(=O)c3cccs3)CC1)n2CC -4.13
COc1cc(C)c(CNc2ccc(OC)c(OC)c2)cc1C -4.27
O=C(c1ccc2c(c1)OCO2)N1CCCC(c2ccccc2)C1 (configuration not stated) -3.99
CC(C)OCCCn1c(NN)nc2ccccc2c1=O -4.32
O=C(N/N=C/c1ccc(O)cc1O)c1ccc(CN2C(=O)c3cccc4cccc2c34)cc1 -3.91
CC(=O)c1c(C)[nH]c(C(=O)OCC(=O)Nc2ccc(Cl)cc2[N+](=O)[O-])c1C -3.98

z-score, inactive:
Nc1ccc(-c2nc3nc(N)nc(N)c3nc2-c2ccc(N)cc2)cc1 4.9
O=C1c2cccc3c(N4CCCCC4)ccc(c23)C(=O)N1c1ccccc1O 4.51
Cc1oc(C)c2c(=O)ccc3c(c12)OC(N)=C(C#N)C3c1ccccc1Cl (configuration not stated) 6.29
COc1cc2cc(C)c3nnc(SCC(=O)Nc4cc(C)on4)n3c2cc1OC 5.98
CC1CCc2c(sc3nn[nH]c(=O)c23)C1 (configuration not stated) 4.24
CCCCSc1ncc(C(=O)OCC)c(N)n1 2.51
C=CCn1c(SCCOc2ccc(OC)cc2)nnc1C(C)NC(=O)Cc1ccc(OC)cc1 (configuration not stated) 4.23
COCCNC(=O)c1onc(CSc2cccc(C)c2)c1C(=O)O 3.82
COc1ccc(C2=NC(=O)/C(=C\c3cc(OC)c(OC)c(OC)c3)O2)cc1 3.04
Cc1cccc2cc3c(N)c(C(=O)N4CCc5ccccc54)sc3nc12 4.42
CC(=O)c1ccc2cccc3c2c1N=CN3C 3.38
CC(=O)OC(C(=O)NCc1ccc(F)cc1)c1ccccn1 (configuration not stated) 3.91
Cc1cc(NC(=O)/C(C#N)=C/c2ccc(-c3ccc(SC(F)F)cc3)o2)n(-c2ccccc2)n1 3.43
COc1ccccc1N/C=C/c1onc(C)c1[N+](=O)[O-] 4.57
CC(=O)Cc1cc(O)c2ccccc2c1OC(=O)c1ccc(Br)cc1 8.75
COc1ccc(C2C(C(=O)N3CCOCC3)CCC(=O)N2c2ccc(OC)cc2)cc1 (configuration not stated) 3.73
COc1ccc(NC(=O)c2[nH]c(C)c(C(C)=O)c2C)cc1Cl 3.83
O=[N+]([O-])c1ccc(-c2ccc(/C=N/Nc3nc(NCc4ccccc4)nc(N4CCOCC4)n3)o2)cc1 9.01
COc1ccc(CCNC(=O)c2cnc3scc(C)n3c2=O)cc1OC 0.78
CC(=O)Nc1sc2c(c1CN1CCN(c3ccccn3)CC1)CCCC2 -1.66
CC(=O)Nc1ccc(N=Cc2c(O)c(C(=O)Nc3ccccc3)cc3ccccc23)cc1 3.59
O=c1c([N+](=O)[O-])cccn1Cc1ccc(F)cc1Cl 3.36
COc1ccc(Cl)cc1NC(=O)C1(c2cccs2)CCOCC1 3.78
C=CCn1c(-c2oc3nc(-c4ccccc4)cc(-c4ccccc4)c3c2N)n[nH]c1=S 5.57
CN(C)CCCN(C(=O)COc1ccc(Cl)cc1)c1nc2ccc(F)cc2s1 1.61
CC1CCCCC1NC(=O)COC(=O)c1c2c(nc3ccccc13)/C(=C/c1ccco1)CC2 (configuration not stated) 7.1
CCN(CC)CCCC(C)Nc1c2ccc(Cl)cc2nc2ccc(OC)cc12 (configuration not stated) 12.4
COc1cc2nc(/C=C/c3ccc(N(C)C)cc3)sc2cc1SC 15.9
CC(=O)NC(c1ccc(Cl)cc1)c1c(O)ccc2ccc(O)cc12 (configuration not stated) 10.6
CCC(=O)c1ccc(O)c(OC)c1 -1.5
CCOC(=O)c1sc(NCCNc2nc(C)c(C(=O)OCC)s2)nc1C -0.64
CCCCN1C(=O)/C(=C/C=C2\SCCN2C)SC1=S 13.8
CCN(CC)c1ccc(/C=C(\C#N)c2nc(-c3cccs3)c(NC(C)=O)s2)cc1 16.9
COc1ccc(-c2ccc3c(N)c(C(=O)c4cccc(OC)c4)sc3n2)cc1 4.07
N#Cc1c(C(F)(F)F)cc(-c2ccccc2)nc1SCc1nc(N)nc(N2CCOCC2)n1 15.4
CC(C)NC(=O)/C(C#N)=C/c1ccc(N(C)C)o1 9.4
O=C(O)CC12CSc3[nH]c(=O)sc3C1c1ccccc1OC2=O (configuration not stated) 3.25
CCN(CC)C(=O)c1sc2nc(-c3cccs3)cc(-c3cccs3)c2c1N 4.15
CCOc1ccc2[nH]c(=O)c(CN(Cc3ccco3)C(CC)c3nnnn3Cc3ccccc3)cc2c1 (configuration not stated) -2.78
Cn1c(=O)n(Cc2ccccc2F)c(=O)c2c1nc1n2CCN1Cc1ccco1 2.8
CC1c2nc3ccccc3n2C(CC(=O)NCCCN2CCOCC2)C(=O)N1Cc1ccccc1 (configuration not stated) 2.82
C/C(=N\S(=O)(=O)c1ccc(C)cc1)N1CCN(S(=O)(=O)c2ccccc2)C1 3.52
Cc1ccc(NC(=O)CCn2cccc2)cc1Cl 3.23
COc1ccc(/C(O)=C/c2nc3ccc(C(=O)NCCc4cccc(C)c4)cc3[nH]c2=O)cc1OC 4.75
CCCN1C(=O)c2ccccc2NC1c1ccc(C)cc1 (configuration not stated) 2.64
Cc1sc2nc(C3CC3)nc(NCCNS(=O)(=O)c3ccccc3)c2c1C -0.22
Cc1ccc(SCCC(=O)N/N=C/c2ccncc2)cc1 1.59
N#C/C(=C/c1ccc(N2CCCCC2)o1)C(=O)Nc1ccc(Cl)cc1 17.2
Cc1ccccc1-n1c(=O)c2ccccc2n(CC(=O)NCc2ccco2)c1=O 3.06
COc1ccc(C(=O)N(CN2CCCC2=O)c2ccc(C)cc2)cc1 3.42
CS(=O)(=O)ON=C1CCN(S(=O)(=O)c2ccccc2)CC1 3.51
COC(=O)c1cc2c(-c3ccccc3)c(C)c3ccccn3c-2c1C(=O)OC 4.22
C=CCN1C(=O)c2cccc3c(N4CCCCC4)ccc(c23)C1=O 5.61
OC(COc1cccc2ccccc12)CN1CCN(c2ccccc2Cl)CC1 (configuration not stated) 3.51
COc1ccc(C2C(C(=O)c3ccccc3)=C(C)Nc3nc4ccccc4n32)c(OC)c1 (configuration not stated) 3.79
O=C1c2cccnc2C(=O)N1Cc1ccco1 2.51
